± gives the standard deviation.
Assays:
Assay in all cases: peptide microarray binding signal (635 nm), min-max normalized on array (fraction of array maximum); higher = stronger binding
Details in all cases: peptide region: H3 20-32
[1] = biological target: T1, HaloTag-ATRX ADD domain (163-292)
T1 chain: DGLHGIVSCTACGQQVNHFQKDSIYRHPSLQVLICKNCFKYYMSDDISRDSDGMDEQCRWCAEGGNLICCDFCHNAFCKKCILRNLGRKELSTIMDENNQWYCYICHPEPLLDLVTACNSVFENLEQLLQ
How it was run: (§1)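 An Axon GenePix 4000B scanned the arrays at 635 nm for signal and at 532 nm to catch misprints. Those arrays held histone 13-mer peptide–cellulose conjugates printed in triplicate on nitrocellulose with a Cy3 tracer, blocked overnight at 4°C and probed for 1 h at 4°C with biotin-labelled HaloTag reader fusions (10 nM to 1 μM) plus streptavidin-Alexa Fluor 647 or with rabbit histone antibodies (1:10,000 to 1:2,000) plus anti-rabbit Alexa 647. Each binding signal is a triplicate-spot mean intensity, scaled min-max within its library.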

[2] = biological target: HaloTag-ING2 PHD (mouse Ing2 200-280)
How it was run: as §1

[3] = biological target: anti-H3K4me3 antibody ab8580
How it was run: as §1

[4] = biological target: anti-H3K9me3 antibody ab8898
How it was run: as §1

[5] = peptide modifications: H3R26me1 H3K27me3, binder concentration: 1:2,000 dilution
[6] = peptide modifications: H3R26me1 H3K27me3, binder concentration: 1:10,000 dilution
[7] = peptide modifications: H3R26cit, binder concentration: 1:2,000 dilution
[8] = peptide modifications: H3R26cit, binder concentration: 1:10,000 dilution
[9] = peptide modifications: H3R26me2a, binder concentration: 1:2,000 dilution
[10] = peptide modifications: H3R26me2a, binder concentration: 1:10,000 dilution
[11] = peptide modifications: H3R26me2s, binder concentration: 1:2,000 dilution
[12] = peptide modifications: H3R26me2s, binder concentration: 1:10,000 dilution
[13] = peptide modifications: H3R26me2a H3K27me3, binder concentration: 1:2,000 dilution
[14] = peptide modifications: H3R26me2a H3K27me3, binder concentration: 1:10,000 dilution
[15] = peptide modifications: H3R26cit H3K27me3, binder concentration: 1:2,000 dilution
[16] = peptide modifications: H3R26cit H3K27me3, binder concentration: 1:10,000 dilution
[17] = peptide modifications: H3R26me2a H3K27me2, binder concentration: 1:2,000 dilution
[18] = peptide modifications: H3R26me2a H3K27me2, binder concentration: 1:10,000 dilution
[19] = peptide modifications: H3S28ph, binder concentration: 1:2,000 dilution
[20] = peptide modifications: H3S28ph, binder concentration: 1:10,000 dilution
[21] = peptide modifications: H3R26me2s H3K27me3, binder concentration: 1:2,000 dilution
[22] = peptide modifications: H3R26me2s H3K27me3, binder concentration: 1:10,000 dilution
[23] = peptide modifications: H3R26me2a H3K27me1, binder concentration: 1:2,000 dilution
[24] = peptide modifications: H3R26me2a H3K27me1, binder concentration: 1:10,000 dilution

Binder: LATKAARKSAPAT [H3 20-32 L A T K A A Rme Kme3 S A P A T]
- peptide microarray binding signal ([1]; peptide modifications: H3R26me1 H3K27me3, binder concentration: 50 nM): 0.00668 ± 0.00028
- peptide microarray binding signal ([1]; peptide modifications: H3R26me1 H3K27me3, binder concentration: 500 nM): 0.019 ± 0.0018
- peptide microarray binding signal ([2]; peptide modifications: H3R26me1 H3K27me3, binder concentration: 10 nM): 0.0343 ± 0.0033
- peptide microarray binding signal ([2]; peptide modifications: H3R26me1 H3K27me3, binder concentration: 100 nM): 0.0417 ± 0.0052
- peptide microarray binding signal [3, 5]: 0.0743 ± 0.016
- peptide microarray binding signal [3, 6]: 0.0599 ± 0.0085
- peptide microarray binding signal [4, 5]: 0.162 ± 0.016
- peptide microarray binding signal [4, 6]: 0.0985 ± 0.023

Binder: LATKAARKSAPAT [H3 20-32 L A T K A A Rcit K S A P A T]
- peptide microarray binding signal ([1]; peptide modifications: H3R26cit, binder concentration: 50 nM): 0.00411 ± 8.3e-05
- peptide microarray binding signal ([1]; peptide modifications: H3R26cit, binder concentration: 500 nM): 0.00633 ± 0.00025
- peptide microarray binding signal ([2]; peptide modifications: H3R26cit, binder concentration: 10 nM): 0.00824 ± 0.00018
- peptide microarray binding signal ([2]; peptide modifications: H3R26cit, binder concentration: 100 nM): 0.0125 ± 0.00034
- peptide microarray binding signal [3, 7]: 0.00296 ± 0.00035
- peptide microarray binding signal [3, 8]: 0.00285 ± 6.5e-05
- peptide microarray binding signal [4, 7]: 0.00168 ± 3.3e-05
- peptide microarray binding signal [4, 8]: 0.00138 ± 1.4e-05

Binder: LATKAARKSAPAT [H3 20-32 L A T K A A Rme2a K S A P A T]
- peptide microarray binding signal ([1]; peptide modifications: H3R26me2a, binder concentration: 50 nM): 0.00357 ± 0.0001
- peptide microarray binding signal ([1]; peptide modifications: H3R26me2a, binder concentration: 500 nM): 0.00624 ± 0.00038
- peptide microarray binding signal ([2]; peptide modifications: H3R26me2a, binder concentration: 10 nM): 0.00806 ± 0.00052
- peptide microarray binding signal ([2]; peptide modifications: H3R26me2a, binder concentration: 100 nM): 0.0122 ± 0.0012
- peptide microarray binding signal [3, 9]: 0.00525 ± 0.00065
- peptide microarray binding signal [3, 10]: 0.004907 ± 3.6e-05
- peptide microarray binding signal [4, 9]: 0.00334 ± 0.00044
- peptide microarray binding signal [4, 10]: 0.00294 ± 6.7e-05

Binder: LATKAARKSAPAT [H3 20-32 L A T K A A Rme2s K S A P A T]
- peptide microarray binding signal ([1]; peptide modifications: H3R26me2s, binder concentration: 50 nM): 0.00668 ± 0.00025
- peptide microarray binding signal ([1]; peptide modifications: H3R26me2s, binder concentration: 500 nM): 0.01295 ± 0.0001
- peptide microarray binding signal ([2]; peptide modifications: H3R26me2s, binder concentration: 10 nM): 0.0106 ± 0.00025
- peptide microarray binding signal ([2]; peptide modifications: H3R26me2s, binder concentration: 100 nM): 0.0116 ± 0.00039
- peptide microarray binding signal [3, 11]: 0.00451 ± 0.00012
- peptide microarray binding signal [3, 12]: 0.00479 ± 0.00014
- peptide microarray binding signal [4, 11]: 0.0047 ± 0.00025
- peptide microarray binding signal [4, 12]: 0.00329 ± 9.9e-05

Binder: LATKAARKSAPAT [H3 20-32 L A T K A A Rme2a Kme3 S A P A T]
- peptide microarray binding signal ([1]; peptide modifications: H3R26me2a H3K27me3, binder concentration: 50 nM): 0.00539 ± 0.00011
- peptide microarray binding signal ([1]; peptide modifications: H3R26me2a H3K27me3, binder concentration: 500 nM): 0.0116
- peptide microarray binding signal ([2]; peptide modifications: H3R26me2a H3K27me3, binder concentration: 10 nM): 0.0206 ± 0.0011
- peptide microarray binding signal ([2]; peptide modifications: H3R26me2a H3K27me3, binder concentration: 100 nM): 0.0261 ± 0.0021
- peptide microarray binding signal [3, 13]: 0.0393 ± 0.004
- peptide microarray binding signal [3, 14]: 0.0294 ± 0.0026
- peptide microarray binding signal [4, 13]: 0.0809 ± 0.0092
- peptide microarray binding signal [4, 14]: 0.052 ± 0.0034

Binder: LATKAARKSAPAT [H3 20-32 L A T K A A Rcit Kme3 S A P A T]
- peptide microarray binding signal ([1]; peptide modifications: H3R26cit H3K27me3, binder concentration: 50 nM): 0.00564 ± 0.00031
- peptide microarray binding signal ([1]; peptide modifications: H3R26cit H3K27me3, binder concentration: 500 nM): 0.00676 ± 0.00027
- peptide microarray binding signal ([2]; peptide modifications: H3R26cit H3K27me3, binder concentration: 10 nM): 0.0135 ± 0.00085
- peptide microarray binding signal ([2]; peptide modifications: H3R26cit H3K27me3, binder concentration: 100 nM): 0.0188 ± 0.00063
- peptide microarray binding signal [3, 15]: 0.0286 ± 0.0025
- peptide microarray binding signal [3, 16]: 0.0204 ± 0.00089
- peptide microarray binding signal [4, 15]: 0.0791 ± 0.0015
- peptide microarray binding signal [4, 16]: 0.05 ± 0.006

Binder: LATKAARKSAPAT [H3 20-32 L A T K A A Rme2a Kme2 S A P A T]
- peptide microarray binding signal ([1]; peptide modifications: H3R26me2a H3K27me2, binder concentration: 50 nM): 0.004984 ± 4.8e-05
- peptide microarray binding signal ([1]; peptide modifications: H3R26me2a H3K27me2, binder concentration: 500 nM): 0.00857 ± 0.00072
- peptide microarray binding signal ([2]; peptide modifications: H3R26me2a H3K27me2, binder concentration: 10 nM): 0.0166 ± 0.00092
- peptide microarray binding signal ([2]; peptide modifications: H3R26me2a H3K27me2, binder concentration: 100 nM): 0.0255 ± 0.00049
- peptide microarray binding signal [3, 17]: 0.0097 ± 0.0011
- peptide microarray binding signal [3, 18]: 0.0118 ± 0.00089
- peptide microarray binding signal [4, 17]: 0.0051 ± 0.00036
- peptide microarray binding signal [4, 18]: 0.00363 ± 7.8e-05

Binder: LATKAARKSAPAT [H3 20-32 L A T K A A R K Sph A P A T]
- peptide microarray binding signal ([1]; peptide modifications: H3S28ph, binder concentration: 50 nM): 0.013 ± 0.00031
- peptide microarray binding signal ([1]; peptide modifications: H3S28ph, binder concentration: 500 nM): 0.00843 ± 0.0004
- peptide microarray binding signal ([2]; peptide modifications: H3S28ph, binder concentration: 10 nM): 0.01074 ± 4.2e-05
- peptide microarray binding signal ([2]; peptide modifications: H3S28ph, binder concentration: 100 nM): 0.0104 ± 0.00034
- peptide microarray binding signal [3, 19]: 0.001057 ± 8.9e-06
- peptide microarray binding signal [3, 20]: 0.00126
- peptide microarray binding signal [4, 19]: 0.00116 ± 2.3e-05
- peptide microarray binding signal [4, 20]: 0.00144 ± 2.8e-05

Binder: LATKAARKSAPAT [H3 20-32 L A T K A A Rme2s Kme3 S A P A T]
- peptide microarray binding signal ([1]; peptide modifications: H3R26me2s H3K27me3, binder concentration: 50 nM): 0.00342 ± 5.6e-05
- peptide microarray binding signal ([1]; peptide modifications: H3R26me2s H3K27me3, binder concentration: 500 nM): 0.003095 ± 2.4e-05
- peptide microarray binding signal ([2]; peptide modifications: H3R26me2s H3K27me3, binder concentration: 10 nM): 0.00889 ± 0.00023
- peptide microarray binding signal ([2]; peptide modifications: H3R26me2s H3K27me3, binder concentration: 100 nM): 0.00808 ± 0.00038
- peptide microarray binding signal [3, 21]: 0.0443 ± 0.0026
- peptide microarray binding signal [3, 22]: 0.0353 ± 0.0044
- peptide microarray binding signal [4, 21]: 0.082 ± 0.006
- peptide microarray binding signal [4, 22]: 0.0554 ± 0.0085

Binder: LATKAARKSAPAT [H3 20-32 L A T K A A Rme2a Kme S A P A T]
- peptide microarray binding signal ([1]; peptide modifications: H3R26me2a H3K27me1, binder concentration: 50 nM): 0.00489 ± 1.8e-05
- peptide microarray binding signal ([1]; peptide modifications: H3R26me2a H3K27me1, binder concentration: 500 nM): 0.00571 ± 0.00016
- peptide microarray binding signal ([2]; peptide modifications: H3R26me2a H3K27me1, binder concentration: 10 nM): 0.0113
- peptide microarray binding signal ([2]; peptide modifications: H3R26me2a H3K27me1, binder concentration: 100 nM): 0.0169 ± 0.00094
- peptide microarray binding signal [3, 23]: 0.00704 ± 0.00042
- peptide microarray binding signal [3, 24]: 0.00879 ± 0.00091
- peptide microarray binding signal [4, 23]: 0.00356 ± 0.00021
- peptide microarray binding signal [4, 24]: 0.00236 ± 3.7e-05
